pPAFAH inh: pPAFAH (human) enzyme inhibition | recombinant pPAFAH, FP-rhodamine probe fluorescence polarization | inhibition, % at 3.39 µM | Q13093 | hit rate 1.5% among 330,000;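 active = inhibition above the mean inhibition across the screen plus 3 SD, cut at about 25% in these data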;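 also: inhibitors block binding of the rhodamine activity-based probe so polarization drops; 0% = enzyme with DMSO and 100% = wells lacking pPAFAH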
Target sequence (Q13093 whole entry, looked up): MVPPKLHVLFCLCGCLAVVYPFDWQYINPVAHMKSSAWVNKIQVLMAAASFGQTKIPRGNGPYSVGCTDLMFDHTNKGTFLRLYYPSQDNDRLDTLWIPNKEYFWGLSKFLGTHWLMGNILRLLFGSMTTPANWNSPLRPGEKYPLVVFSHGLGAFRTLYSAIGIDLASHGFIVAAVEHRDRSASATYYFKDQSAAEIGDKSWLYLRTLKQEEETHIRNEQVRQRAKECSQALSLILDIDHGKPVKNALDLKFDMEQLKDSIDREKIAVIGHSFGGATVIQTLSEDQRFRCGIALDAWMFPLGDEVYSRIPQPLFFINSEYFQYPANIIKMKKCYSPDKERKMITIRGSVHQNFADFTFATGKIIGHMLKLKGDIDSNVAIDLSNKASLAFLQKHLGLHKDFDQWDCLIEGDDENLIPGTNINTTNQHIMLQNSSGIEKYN
PAFAH1B3 FP inh: inhibitors of human PAFAH1B3; inhibition, % at 3.39 µM; recombinant PAFAH1B3, FP-rhodamine probe, fluorescence polarization; Q15102; hit rate 0.28% among 340,000;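 active = inhibition above the screen-wide average of all tested compounds plus 3 SD, cut at about 25% in these data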;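 also: 0% = enzyme with DMSO only and 100% = wells lacking PAFAH1B3 protein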
PAFAH2 inh: inhibitors of human PAFAH2; Q99487; recombinant PAFAH2, FP-rhodamine activity probe, fluorescence polarization; inhibition, % at 3.39 µM; hit rate 0.99% among 340,000; AID 492956;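 active = inhibition above the mean over all tested compounds plus 3 SD, cut at about 30% in these data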;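 also: inhibitors block probe labeling of enzyme so polarization drops; 0% = enzyme with DMSO and 100% = wells lacking PAFAH2 protein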
DAGLB inhibitor: diacylglycerol lipase beta (human) inhibition; Q8NCG7; HEK293T DAGLB membrane lysate, EnzChek fluorogenic substrate; hit rate 0.059% among 340,000; AID 504411; inhibition, % at 5.17 µM; in the data active = inhibition above about 34%;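 also: 0% = enzyme with vehicle and 100% = wells lacking enzyme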
PAFAH1B2 inh: PAFAH1B2 (human) inhibition; recombinant PAFAH1B2, FP-rhodamine activity probe, fluorescence polarization; inhibition, % at 3.39 µM; hit rate 1.2% among 340,000; AID 492953;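 active = inhibition above the mean of all tested compounds plus 3 SD, cut at about 24% in these data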;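 also: 0% = enzyme with DMSO and 100% = wells lacking PAFAH1B2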
ATG4B inhibitor: inhibitors of human ATG4B cysteine protease. Q9Y4P1. ATG4B cleavage of LC3-PLA2, NBD-HPC fluorescence, 1 h. inhibition, % at 8.33 µM. hit rate 0.51% among 340,000. AID 504462; in the data active = inhibition above about 40%
ATG4B conf: ATG4B (human) inhibition, single-dose confirmed | shares compounds with ATG4B inhibitor | ATG4B protease fluorescent substrate cleavage assay | inhibition, % at 8.33 µM | hit rate 92% among 320; in the data active = inhibition above about 39%
PLA2 counter: inhibits human PLA2, flagging false ATG4B inhibitors. hit rate 66% among 1,600. purified PLA2, NBD-C6-HPC fluorescence, 45 min. shares compounds with ATG4B inhibitor. inhibition, % at 8.33 µM; in the data active = inhibition above about 50%
An asterisk follows results filed as active. This is a sample that favours compounds with a hit; in the whole collection about 3% have one here.

How did ClCCN(CCCl)c1ccc(C2=NCCc3ccccc32)cc1 do in these assays?
PAFAH1B3 FP inh: 2.8; PAFAH2 inh: 1.8; DAGLB inhibitor: 0.5; PAFAH1B2 inh: 7.9; ATG4B inhibitor: 40.1*; PLA2 counter: 56.9*

What do the screens show for `Cc1c(C(c2ccc(Br)cc2)c2c(O)c3ccccc3oc2=O)c(=O)n(-c2ccccc2)n1C` (centres undefined)?
pPAFAH inh: 1.2; PAFAH1B3 FP inh: 3.3; PAFAH2 inh: 2.7; DAGLB inhibitor: 0.1; PAFAH1B2 inh: 1.4; ATG4B inhibitor: 3.1

What do the screens show for `Cc1ccc(OC(=O)N(C)C[C@@H]2OCc3cnnn3CCCC(=O)N([C@@H](C)CO)C[C@H]2C)cc1`?
DAGLB inhibitor: -1.5

How did COc1ccc(CC(=O)C2C(=O)N(C)c3ccccc32)cc1OC (centres undefined) do in these assays?
PAFAH1B3 FP inh: -2.0; PAFAH2 inh: 5.8; DAGLB inhibitor: 4.2; PAFAH1B2 inh: 0.2; ATG4B inhibitor: 6.3

How did CN1C(=O)C(=Cc2ccccc2OCc2ccccc2Cl)C(=O)N(C)C1=O do in these assays?
pPAFAH inh: 11.3; PAFAH1B3 FP inh: 1.1; PAFAH2 inh: -3.5; DAGLB inhibitor: -5.4; PAFAH1B2 inh: 2.9; ATG4B inhibitor: 50.3*; PLA2 counter: 51.8*

Results for CCCCOc1nc2ccccc2c(=O)n1-c1ccccc1 ?
pPAFAH inh: 6.0; PAFAH1B3 FP inh: -9.0; PAFAH2 inh: -4.5; DAGLB inhibitor: -11.7; PAFAH1B2 inh: 2.7; ATG4B inhibitor: 40.6*; PLA2 counter: 48.8

Results for COC(=O)C1=C(c2ccc(F)cc2F)C[C@@H]2CC[C@H]1N2C(=O)NC1Cc2ccccc2C1 ?
pPAFAH inh: 2.4; PAFAH1B3 FP inh: 5.7; PAFAH2 inh: 4.8; DAGLB inhibitor: -0.2; PAFAH1B2 inh: 3.2; ATG4B inhibitor: -10.8

How did Cc1cccc(-n2c(-c3cccs3)nc3ccccc3c2=O)c1 do in these assays?
pPAFAH inh: 1.7; PAFAH1B3 FP inh: 0.1; PAFAH2 inh: 1.9; DAGLB inhibitor: -2.3; PAFAH1B2 inh: 0.0; ATG4B inhibitor: 49.2*; ATG4B conf: 58.3*; PLA2 counter: 45.8

Results for COc1ccc2c(c1)C(c1ccc(N(CCCl)CCCl)cc1)=NCC2 ?
PAFAH1B3 FP inh: 6.9; PAFAH2 inh: 1.1; DAGLB inhibitor: 1.0; PAFAH1B2 inh: 4.7; ATG4B inhibitor: 10.8

Results for CCOc1ccc(-n2c(-c3cccs3)nc3ccccc3c2=O)cc1 ?
pPAFAH inh: 1.9; PAFAH1B3 FP inh: 5.1; PAFAH2 inh: 9.4; DAGLB inhibitor: -4.6; PAFAH1B2 inh: 2.3; ATG4B inhibitor: 49.5*; PLA2 counter: 52.1*
